Sampled rows, rich in hits. Any-hit rate of the full collection: about 11%.
Pf growth 48h = P. falciparum growth inhibition at 48 hours (one generation) | AID 504832 | P. falciparum luciferase growth in erythrocytes, 48 h | Potency, µM (doses to about 28.7 µM), actives largely listed as inhibitors | 5.9% of 310,000 active
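Luminescence readout; reporter = integrated firefly luciferase in P. falciparum. RBC culture at 2% hematocrit, 0.1% parasitemia final, 37 C/5% CO2; decreased signal taken as growth inhibition.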
VACV Venus inh = inhibitors of vaccinia virus (Venus reporter); 0.46% of 330,000 active; Potency, µM (doses to about 36.5 µM), actives largely listed as inhibitors; Vaccinia virus Venus reporter expression, fluorescence; AID 720580; calls by dose curve; tested in A549 cells; note: nearly all actives have a fitted effect of over 30% in size
Pf growth 96h = inhibits malaria parasite growth, 96 h; P. falciparum luciferase reporter growth, 96 h; Potency, µM (highest dose often 28.7 µM), most hits filed as inhibitors; 6.9% of 320,000 active
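Infected RBCs, 2% Hct / 0.05% parasitemia final; luciferase-reporter P. falciparum; cpd 96 h, 37 C, 5% CO2; luciferase detection reagent; luminescence.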
HCV inh = inhibitors of hepatitis C virus infection; 3.4% of 340,000 active; Potency, µM (doses to about 41.8 µM), usual class: inhibitors; Huh7.5.1 HCVcc-Cre infection, luciferase reporter, 44 h
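1,000 cells/well; 4 h culture; + compound; + HCVcc-Cre (~0.5 moi); 44 h; luciferase substrate, RT 15 min; read 15 sec.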
NS1 function inh = inhibitors of influenza NS1 protein function; 0.4% of 270,000 active; AID 2326; Potency, µM (top dose mostly 46.1 µM); calls by dose curve; note: actives are rising curves; nearly all actives have a fitted effect of over 50% in size
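In this qHTS, NS1 from influenza A is expressed in budding yeast, where it slows growth. Cells are switched from glucose to 2% galactose medium (pH 6.0, -URA), treated with compound, and growth recovery is read at OD600.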
VACV mCherry inh = vaccinia inhibition (mCherry reporter); Vaccinia virus mCherry reporter infection, fluorescence; Potency, µM (titrated, usually from 36.5 µM), hits mostly inhibitors; 0.63% of 310,000 active; calls by dose curve; tested in A549 cells; note: nearly all actives have a fitted effect of over 35% in size
Large screens that a line does not name were inactive. Unless noted, calls come from the whole dose curve; as a rule, active = well fitted inhibition curve with a large enough effect; inconclusive = small, poorly fitted or top-dose-only effect, or another doubt; inactive = no such curve, though single readings can be large or run the other way.

O=C(NC1CCCC1)c1ccc2c(c1)N(Cc1ccc(F)cc1)C(=O)c1ccccc1S2	none (no result: Pf growth 48h, Pf growth 96h, HCV inh, NS1 function inh)
Cc1cc(C)c2ccc(=O)n(CC(=O)N/N=C/c3ccccc3Cl)c2n1	Pf growth 48h 2.6µM, NS1 function inh inconclusive
Cc1cc(C)c2cc(C(O)c3nnnn3Cc3ccccc3)c(=O)[nH]c2c1 (stereo not given)	Pf growth 48h inconclusive
Cc1ccc(N/C(CSC(N)=O)=N/S(=O)(=O)c2ccccc2)cc1	Pf growth 96h 3.3µM (no result: VACV Venus inh, VACV mCherry inh)
COc1ccc(-c2cc(C(=O)N3CCN(c4cccc(C)c4C)CC3)c3ccccc3n2)cc1OC	Pf growth 48h 9.28µM, Pf growth 96h 10.4µM, HCV inh inconclusive (no result: NS1 function inh)
Cc1nnc(SCC(=O)Nc2sc3c(c2C(N)=O)CCC(C)C3)[nH]c1=O (stereo not given)	none (no result: VACV Venus inh, NS1 function inh, VACV mCherry inh)
COc1cccc(C(c2ccccc2)N2C3CCC2CN(S(=O)(=O)c2ccc(F)cc2)CC3)c1 (stereo not given)	Pf growth 48h 2.08µM (no result: NS1 function inh)
O=C(CCN1C(=O)/C(=C/c2ccccc2Cl)SC1=S)NCCCN1CCOCC1	Pf growth 48h inconclusive, Pf growth 96h 13.1µM, HCV inh inconclusive (no result: VACV Venus inh, VACV mCherry inh)
Cc1cc(C)c2cc(CN(CCO)C(c3nnnn3Cc3ccc(F)cc3)C(C)C)c(=O)[nH]c2c1 (stereo not given)	Pf growth 48h inconclusive, Pf growth 96h 12µM, HCV inh inconclusive (no result: VACV Venus inh, VACV mCherry inh)
CCOC(=O)N1CCC(NC(=O)c2ccc(CS(=O)c3cccc(Cl)c3)o2)CC1 (stereo not given)	Pf growth 96h 9.3µM
O=[N+]([O-])c1cccc(-c2nc3ccc([N+](=O)[O-])cc3[nH]2)c1	Pf growth 48h inconclusive, HCV inh 14µM (no result: VACV Venus inh, NS1 function inh, VACV mCherry inh)
Cc1ccc(-c2nnc(Nc3ccc(CC(N)=O)cc3)c3ccccc23)cc1S(=O)(=O)NCCO	Pf growth 48h 6.57µM (no result: VACV Venus inh, VACV mCherry inh)
C=CCn1c(C(C)(C)C)nc2ccccc21	none
CCC(=O)Nc1ccc(NC(=O)Cc2ccccc2)cn1	none (no result: Pf growth 96h)
COC(=O)c1ccccc1N=Nc1c(N)[nH][nH]c1=O	none
COc1ccc2[nH]c(=O)c(CN(c3ccc(C)c(C)c3)S(C)(=O)=O)cc2c1	Pf growth 96h 6.6µM (no result: NS1 function inh)
CC(NNC(=S)N1CCCCCC1)c1ccc2ccccc2n1 (stereo not given)	VACV mCherry inh 5.6µM (no result: Pf growth 48h, Pf growth 96h, HCV inh, NS1 function inh)
CN(C)c1ccc(/C=N/N2C(=S)SC(C)(C)C2N(O)C(=O)Nc2ccc([N+](=O)[O-])cc2)cc1 (stereo not given)	Pf growth 48h inconclusive, Pf growth 96h inconclusive, HCV inh inconclusive, VACV mCherry inh inconclusive
Cc1cn2c(-c3ccc(Cl)cc3)nnc2s1	Pf growth 48h inconclusive, HCV inh 10µM
COC(=O)C(F)(F)Sc1c(C)[nH]c2ccccc12	Pf growth 96h inconclusive
COc1ccc(C2c3ccc(O)cc3Oc3ncn4nc(-c5ccccn5)nc4c32)cc1OC (stereo not given)	Pf growth 48h 10.4µM, HCV inh inconclusive
O=C(NC1CCCCCCC1)c1ccc2c(c1)N(Cc1ccc(F)cc1)C(=O)CS2=O (stereo not given)	Pf growth 48h 11.7µM, Pf growth 96h inconclusive (no result: VACV Venus inh, VACV mCherry inh)
CCN(CC)CCNc1nc(-c2ccccc2)c2c(c1C#N)CC(C)(C)OC2	Pf growth 96h 8.3µM, HCV inh inconclusive (no result: Pf growth 48h, VACV mCherry inh)
COc1ccc(/C=N/Nc2nc(Nc3ccccc3)nc(N3CCCC3)n2)cc1	Pf growth 48h inconclusive, HCV inh 10µM (no result: NS1 function inh)
CCOC(=O)c1[nH]c(C)c(C(=O)OCC)c1C	HCV inh inconclusive (no result: Pf growth 48h)
Cc1[nH]n(-c2ccc(Cl)c(Cl)c2)c(=O)c1CCO	Pf growth 48h inconclusive, Pf growth 96h inconclusive
COc1ccc(Cl)cc1N(CC(=O)Nc1ccccc1SC)S(C)(=O)=O	none (no result: VACV Venus inh, VACV mCherry inh)
CCOP(=O)(c1ccccc1)c1nc(-c2ccccc2Cl)oc1N1CCCCC1 (stereo not given)	Pf growth 48h 6.6µM, Pf growth 96h inconclusive, HCV inh inconclusive (no result: VACV Venus inh, VACV mCherry inh)
O=C(CN1CCOCC1)Nc1ccc(OCc2ccccc2)cc1	Pf growth 48h inconclusive (no result: VACV Venus inh, Pf growth 96h, VACV mCherry inh)
C/C(=N\NC(=S)NC(C)C)c1ccc2c(c1)OCCO2	HCV inh inconclusive, VACV mCherry inh inconclusive
C/C(=N\NC(N)=S)c1ccc(Cl)s1	VACV Venus inh inconclusive, Pf growth 96h inconclusive, VACV mCherry inh 0.35µM
Cc1cccc(N(C)C(=O)c2cnn(-c3ccccc3)c2C)c1	none (no result: VACV Venus inh, VACV mCherry inh)
CCN(CC)S(=O)(=O)c1ccc(N(C)C)c(NC(=O)C2CCCC2)c1	none
CC(CC(=O)Nc1nccs1)c1ccccc1 (stereo not given)	Pf growth 48h inconclusive, Pf growth 96h inconclusive
CCOc1ccc(C(=O)NCC(=O)NCC2CCCCC2)cc1OCC	none
CCCCc1c(C)nc(N2CCCC2)[nH]c1=O	Pf growth 48h 6.6µM, Pf growth 96h 4.7µM (no result: VACV Venus inh, VACV mCherry inh)
